# Data taken from PubChem BioAssay AID999 (SRMLSC, 2007).
# The source made the active and inactive calls.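 How the source made its calls: active means viability at or below 21.59%, 3 SD under the median of tested compounds; inactive means the rest.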
# Assay: growth suppression of PTEN-null HCT116 cells, cell-based, validation, diverse DP compound set (AID 999);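 further: 100% = median luminescence of untreated cell control wells and 0% = no signal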
# Settings: CellTiter-Glo, 60 h, at 10 µM, active compounds read low
row,Compound,viability
1,CCCN1CCC[C@@H]2Cc3cn[nH]c3C[C@H]21,105% (inactive)
2,C[C@@H]1O[C@@H](OC2CC(O)C3(CO)C4C(CCC3(O)C2)C2(O)CCC(C3=CC(=O)OC3)C2(C)C[C@H]4O)[C@H](O)[C@H](O)[C@H]1O (some centres undefined),106% (inactive)
3,N#Cc1nn(-c2c(Cl)cc(C(F)(F)F)cc2Cl)c(N)c1S(=O)C(F)(F)F (centres undefined),85.6% (inactive)
4,CSC(=S)NCc1c[nH]c2ccccc12,91.6% (inactive)
5,O[C@H]1[C@H](O)[C@@H](O)CN2CC[C@H](O)[C@H]12,97.8% (inactive)
6,N#CC(C#N)=Cc1ccc([N+](=O)[O-])c(O)c1,108% (inactive)
7,CC(C)(C)[C@]1(O)C[C@@H]2OC(=O)CC23C(=O)O[C@@H]2OC(=O)[C@H](O)C231 (some centres undefined),93.3% (inactive)
8,COC(=O)C(O)C(O)(CCC(C)C)C(=O)OC1C(OC)=CC23CCCN2CCc2cc4c(cc2C13)OCO4 (centres undefined),26.2% (inactive)
9,CC[C@@]1(O)C(=O)OCc2c1cc1n(c2=O)-c2cc3ccccc3nc2C1,24.7% (inactive)
10,N#CC(C#N)=Cc1cc(O)c(O)c([N+](=O)[O-])c1,106% (inactive)
11,COC[C@H]1OC(=O)c2coc3c2[C@@]1(C)C1=C(C3=O)C2CCC(=O)[C@@]2(C)C[C@H]1OC(C)=O (some centres undefined),78.4% (inactive)
12,C[C@]12CC[C@@H](O)C[C@@H]1CC[C@@H]1[C@@H]2CC[C@]2(C)C(=O)CC[C@@H]12,98.8% (inactive)
13,CC(=O)O[C@H]1[C@H]2[C@@H](OC(=O)Cc3ccccc3)[C@@H](C)C[C@]2(OC(C)=O)C(=O)/C(C)=C/[C@@H]2[C@H](CC[C@@]13CO3)C2(C)C,68.9% (inactive)
14,C[C@@H]1CC[C@H]2[C@@H](C)C(=O)O[C@@H]3OC4(C)CC[C@@H]1[C@]32OO4,71.5% (inactive)
15,CCCCCCCCCCCCCC(=O)O[C@@H]1[C@@H](C)[C@@]2(O)[C@@H](C=C(CO)C[C@]3(O)C(=O)C(C)=C[C@@H]23)[C@@H]2C(C)(C)[C@]12OC(C)=O,53.1% (inactive)
16,CN(C)[C@@H]1C(=O)C(C(N)=O)=C(O)[C@@]2(O)C(=O)C3=C(O)c4c(O)cccc4[C@@](C)(O)C3CC12 (some centres undefined),97.1% (inactive)
17,CNc1ccc2oc(C[C@@H]3OC4(CC[C@@H]3C)O[C@H](C(C)C(=O)c3ccc[nH]3)[C@H](C)C[C@H]4C)nc2c1C(=O)O (some centres undefined),3.3% (active)

row,Compound,viability
1,O=C1C=CC(=O)C(Cl)=C1,95.1% (inactive)
2,O=C1CCC[C@H]2[C@@H]3CCCN4CCC[C@H](CN12)[C@H]34,105% (inactive)
3,C=C(C)[C@H]1CN[C@H](C(=O)O)[C@H]1CC(=O)O,99.8% (inactive)
4,NCC(CC(=O)O)c1ccc(Cl)cc1 (centres undefined),94.7% (inactive)
5,CC/C(=C(\c1ccccc1)c1ccc(OCCN(C)C)cc1)c1ccccc1,35.9% (inactive)
6,OCC1CCCN2CCCCC12 (centres undefined),106% (inactive)
7,C=CCN1CC[C@]23c4c5ccc(O)c4O[C@H]2C(=O)CC[C@@]3(O)[C@H]1C5,89.3% (inactive)
8,CC1=C2[C@H]3OC(=O)[C@@H](C)[C@@H]3CC[C@@]2(C)C=CC1=O,95.7% (inactive)
9,CCN1C[C@@]2(COC)C3[C@@H](OC)[C@H]4C1[C@@]3(C1C[C@]3(O)C(OC)[C@H](O)[C@@]4(OC(C)=O)C1[C@H]3OC(=O)c1ccccc1)[C@H](OC)C[C@H]2O (some centres undefined),89.3% (inactive)
10,O=C1C=C2C=C[C@@H]3C[C@@]2(O1)[C@H]1CCCCN31,79.4% (inactive)
11,COC1=C[C@@H]2[C@@H]3Cc4ccc(OC)c(O)c4[C@]2(CCN3C)CC1=O,96% (inactive)
12,NCCc1c[nH]c2ccc(O)cc12,98.1% (inactive)
13,Nc1ccncc1,100% (inactive)
14,CCCC[C@H]1C(=O)O[C@H](C)[C@H](NC(=O)c2cccc(NC=O)c2OC)C(=O)O[C@@H](C)[C@@H]1OC(=O)CC(C)C,93.3% (inactive)
15,C[C@H]1CCC/C=C/C2C[C@H](O)C[C@H]2[C@H](O)/C=C/C(=O)O1 (some centres undefined),58.2% (inactive)
16,CC(C)c1cc2c(c(O)c1O)[C@@]1(C(=O)O)CCCC(C)(C)[C@@H]1CC2,97.5% (inactive)
17,CN1C[C@H](CNC(=O)OCc2ccccc2)C[C@@H]2c3cccc4c3c(cn4C)C[C@H]21,75.3% (inactive)
